Shown are actives, neighbours in structure and some others; about 6.9% of the full set was active somewhere.
L3MBTL1 inh: blocks human L3MBTL1 | AlphaScreen L3MBTL1–H3K9me1 peptide binding | Potency, µM (top dose mostly 57.1 µM), usual class: inhibitors | hit rate 0.66% among 230,000 | AID 485360; further: nearly all actives have a fitted effect of over 60% in size
Target sequence (Q9Y468 whole entry, looked up): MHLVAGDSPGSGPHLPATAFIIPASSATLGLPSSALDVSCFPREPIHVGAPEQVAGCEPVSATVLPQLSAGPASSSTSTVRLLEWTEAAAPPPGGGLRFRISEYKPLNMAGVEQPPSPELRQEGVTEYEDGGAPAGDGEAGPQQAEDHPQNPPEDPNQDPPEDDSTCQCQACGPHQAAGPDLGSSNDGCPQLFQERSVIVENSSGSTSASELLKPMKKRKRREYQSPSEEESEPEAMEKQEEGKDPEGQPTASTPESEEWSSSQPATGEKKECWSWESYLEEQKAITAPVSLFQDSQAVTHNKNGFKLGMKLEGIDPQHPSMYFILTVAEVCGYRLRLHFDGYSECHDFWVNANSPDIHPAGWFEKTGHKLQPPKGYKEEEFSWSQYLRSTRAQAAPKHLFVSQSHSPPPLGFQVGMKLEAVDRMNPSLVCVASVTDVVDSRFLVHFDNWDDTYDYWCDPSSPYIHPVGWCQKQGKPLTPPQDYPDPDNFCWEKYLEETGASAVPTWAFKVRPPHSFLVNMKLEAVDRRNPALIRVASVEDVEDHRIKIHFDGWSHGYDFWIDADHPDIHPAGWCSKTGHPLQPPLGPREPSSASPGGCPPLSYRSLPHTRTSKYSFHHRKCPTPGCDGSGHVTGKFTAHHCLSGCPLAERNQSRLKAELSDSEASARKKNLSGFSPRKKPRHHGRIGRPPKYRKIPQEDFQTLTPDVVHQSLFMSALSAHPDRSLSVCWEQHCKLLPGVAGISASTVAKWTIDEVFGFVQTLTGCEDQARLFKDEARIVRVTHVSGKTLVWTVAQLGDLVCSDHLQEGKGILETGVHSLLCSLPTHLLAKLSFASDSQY
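AlphaScreen assay: L3MBTL1 (50 nM final) was preincubated 30 min at room temperature with biotinylated H3(1-15)K9me1 peptide (75 nM final), then 30 min with library compounds; streptavidin donor and nickel chelate acceptor beads (10 ug/mL final) added, 30 min dark.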
HP1b chromo inh: blocks HP1-beta chromodomain binding to methylated histone tails; P83916; AlphaScreen HP1-beta / biotin-H3K9me3 peptide binding; Potency, µM (top dose mostly 114 µM), usual class: inhibitors; hit rate 0.56% among 390,000; further: nearly all actives have a fitted effect of over 70% in size
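AlphaScreen: HP1-beta (50 nM) preformed 30 min with biotin-H3(1-18)K9me3 peptide (50 nM) in PBS pH 7.4, 0.01% Tween-20. Compound added for 30 min at RT, then streptavidin donor/nickel chelate acceptor beads (10 ug/mL) for 30 min.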
VDR inh: vitamin D3 receptor (human) inhibition. AID 504847. VDR-SRC2-3 peptide fluorescence polarization, 2 h. Potency, µM, usual class: inhibitors. hit rate 0.93% among 400,000. P11473
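After 23 nl compound addition and a short centrifugation, plates sat for 2 hours at ambient temperature; polarization of fluorescence then indicated loss of VDR binding to peptide SRC2-3.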
JMJD2A Tudor: inhibitors of human JMJD2A Tudor domain. O75164. AlphaScreen JMJD2A-Tudor / H3K4me3 peptide binding. Potency, µM (top dose mostly 114 µM), usual class: inhibitors. hit rate 4.4% among 390,000. AID 504339; further: nearly all actives have a fitted effect of over 50% in size
BAZ2B block: BAZ2B (human) inhibition; AlphaScreen BAZ2B-H3K14Ac peptide displacement; hit rate 4.4% among 360,000; AID 504333; Potency, µM (series often up to 114 µM), most hits filed as inhibitors; Q9UIF8; further: nearly all actives have a fitted effect of over 60% in size
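Inhibition is scored as reduced AlphaScreen emission. The BAZ2B/b-H3(5-23)K14Ac complex (50 nM each) in PBS pH 7.4, 0.01% Tween-20 meets compound (up to 110 uM) for 30 min at RT before bead addition.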
PLK1 PBD inh: inhibitors of human PLK1 polo-box domain binding; Plk1 PBD binding of FITC phosphopeptide, fluorescence polarization; Potency, µM, hits mostly inhibitors; hit rate 2.8% among 360,000; further: series mostly up to about 57 µM; nearly all actives have a fitted effect of over 65% in size
A number is an active result; . = inactive; ? = inconclusive; / = not tested or not shown. The call rests on the fitted dose curve; in most records, active means well fitted curve in the direction sought with a large enough effect; inconclusive means small, poorly fitted or top-dose-only effect, or another doubt; inactive means no such curve, though single readings can be large; an effect the other way counts as inactive or inconclusive.

SMILES	L3MBTL1 inh	HP1b chromo inh	VDR inh	JMJD2A Tudor	BAZ2B block	PLK1 PBD inh
CCOC(=O)c1c(C)oc2nc(C)nc(N3CCN(c4cccc(C(F)(F)F)c4)CC3)c12	/	.	.	.	.	/
Cc1cn2c(=O)cc(COC(=O)c3ccc(NC(=O)c4ccc(F)cc4)cc3)nc2s1	/	.	.	.	.	/
CC(C)N(Cc1nc(COc2ccccc2)no1)Cc1nccn1C	.	.	.	.	.	.
Cc1ccc(C(=O)Nc2nc(=O)n(C)s2)cc1	.	.	.	.	.	.
CCn1c(SCC(=O)N2CCN(c3ccc(Cl)cc3)CC2)nc2ccccc2c1=O	.	.	.	.	50.1µM	.
O=C(CSc1ccccc1)Nc1ccccc1C(=O)O	/	.	.	.	.	.
CCNC(=O)N(C)C[C@H]1N[C@@](C)(C(=O)OC)[C@H]2C(=O)N(C)C(=O)[C@@H]12	.	.	.	89.1µM	/	?
C/C=C/C=N/Nc1nc(C)cc(=O)[nH]1	.	.	.	1.58µM	50.1µM	.
Cc1nnc2sc(SCC(=O)Nc3ccc(Br)cc3)nn2c1=O	/	.	.	?	40µM	.
COc1cccc(-c2oc3ccc(C)cc3c(=O)c2O)c1	/	.	.	.	.	/
Cc1ccnc(OC(C(=O)O)C(OCc2ccccc2)(c2ccc(F)cc2)c2ccc(F)cc2)n1 (centres undefined)	.	.	?	.	.	27µM
CC1=C(C(=O)OC2CCCCC2)C(c2ccc(F)cc2)NC(=O)N1 (centres undefined)	/	.	.	.	.	.
CCN(CC)CCC(c1cc(OC)c(OC)c(OC)c1)c1c(OC)cc(OC)c2c(C)cc(=O)oc12 (centres undefined)	/	.	.	.	.	.
Cn1nc(C(=O)N2CCN(c3ccccc3F)CC2)c2c1-c1ccccc1SC2	/	.	.	20µM	12.6µM	/
O=C(NCCc1ccccc1F)C1CC(=O)N(c2ccc3c(c2)OCCO3)C1 (centres undefined)	/	/	/	/	/	.
CCC(C)(C)C1CCC(=NNC(=S)Nc2cccnc2)CC1 (centres undefined)	.	.	.	44.7µM	?	.
O=C(OCc1ccccc1)N1CCC2CC1c1cc(N3CCCCC3)ccc12 (centres undefined)	/	?	.	28.2µM	/	.
CC(=O)c1ccc(NC(=O)c2cnc(N3CCCC3)nc2C)cc1	/	.	.	.	.	/
COc1cc(NC(=O)c2cc3nc(-c4ccccc4)cc(-c4ccccc4)n3n2)c(OC)cc1Cl	/	.	.	.	.	/
CC1CCCN(C(=O)C2CCN(Cc3ccc4c(c3)OCO4)CC2)C1 (centres undefined)	/	.	.	2.24µM	.	.
COc1ccc(N2CC(C(=O)N/N=C/c3cc([N+](=O)[O-])ccc3O)CC2=O)cc1 (centres undefined)	/	.	.	79µM	35µM	.
Nc1nc2n(n1)C(c1cccs1)CC(c1ccccc1)N2 (centres undefined)	.	.	.	.	.	.
COc1ccc(C)cc1NC(=O)COCc1cc(-c2ccc(F)cc2)on1	/	.	.	.	.	/
COc1cc(/C=C2\SC(=Nc3cccnc3)NC2=O)cc(OC)c1OC	.	.	.	.	?	.
COc1ccccc1/C=C/c1nc(S(=O)(=O)c2ccccc2)c(N(C)C)o1	/	.	?	?	70.8µM	.
SMILES	L3MBTL1 inh	HP1b chromo inh	VDR inh	JMJD2A Tudor	BAZ2B block	PLK1 PBD inh
C#CCOCCOCCOCCNc1nc(N2CCN(C(=O)Cn3cc(CCCCN)nn3)CC2)nc(N2CCN(C(=O)[C@H](C)n3cc(CCCN=C(N)N)nn3)CC2)n1	.	/	/	/	?	/
O=C(CN1C(=O)/C(=C\c2cccc(Br)c2)Oc2ccccc21)NCCCN1CCOCC1	/	.	.	45µM	.	27µM
CC(=O)Nc1nc2n(n1)C(c1ccc(F)cc1)C=C(c1ccccc1)N2 (centres undefined)	.	.	.	?	22.4µM	.
COc1ccc(C2/C(=C(\O)c3cccc(OC)c3)C(=O)C(=O)N2c2ccccn2)cc1 (centres undefined)	.	.	.	.	.	.
O=C1NN(c2ccccc2)C(=O)/C1=C\c1ccc2c(c1)OCO2	.	.	.	?	.	27µM
CNc1ncnc(Sc2ccc(Cl)cc2)c1[N+](=O)[O-]	.	.	.	.	.	.
COc1ccc(-c2cnc(N)n2CC2CCCO2)cc1 (centres undefined)	.	.	.	?	.	27µM
COc1nc(NCCO)nc(Nc2ccccc2F)n1	/	.	.	.	.	27µM
Cc1cc(C(=O)O)ccc1-c1ccc(CO)o1	?	.	.	.	.	.

Bioassay records (PubChem)
